# Source: PubChem BioAssay (Tox21)
# Records with an inconclusive call do not appear. Unmarked numbers belong to inactive results. Calls come from the whole dose curve; as a rule, active = well fitted cell-killing curve with a large enough effect in the repeat runs; inconclusive = weak or mixed curves; inactive = flat fitted curve, though single readings scatter.
# Test: qHTS assay to identify small molecule antagonists of the estrogen related receptor (ERR) signaling pathway from Tox21 library - cell viability counter screen (AID 1224834); note: nearly all actives have a fitted effect of over 30% in size
# Conditions: ERR reporter cells viability, CellTiter-Fluor, 17.5 h; series mostly up to 92.4 µM; viability change, negative = cytotoxic: at the top concentration
# From the text: National Center for Advancing Translational Sciences [NCATS]
# NIH Chemical Genomics Center [NCGC]
# U.S. Environmental Protection Agency [EPA]
# National Institutes of Environmental Health Sciences [NIEHS]
# National Toxicology Program [NTP]
# U.S. Food and Drug Administration [FDA]
# Estrogen related receptors (ERRs), the first orphan nuclear receptors discovered, play an important role in the control of cellular energy metabolism. ERRs are required for high-energy production in response to the environmental challenges. ERR-alpha was also identified as an adverse marker for breast cancer progression; ERR-alpha-positive tumors have a poor prognosis. To screen and to identify environmental compounds that perturb the ERR signaling pathways could provide valuable information for potential therapeutic or preventive measures in the treatment of metabolic disease. To differentiate true ERR antagonists or agonist from cytotoxic substances, the assay is multiplexed with cell viability assay.
# Tox21 Assay Protocol Summary:
# The ERR cells were dispensed at 2,000 cells/5 ul/well in 1536-well white plates using a Multidrop dispenser. After the assay plates were incubated at a 37 C/5% CO2 incubator for 6 hours, 23 nL of compounds dissolved in DMSO, positive and negative controls or DMSO only was transferred to the assay plate by a pin tool. The plates were incubated at 37 C for 17.5 hours. 1 ul/well of CellTiter-Fluor reagent was added into the assay plates using a Flying Reagent Dispenser. After 30-minute incubation at 37 C/5% CO2, the fluorescence intensity in the plates was measured using a ViewLux plate reader.
# % is set by controls: 0 for no effect and ±100 for the full control effect.
row,SMILES,"viability change, negative = cytotoxic"
1,OCCN1CCOCC1,4.03%
2,C=C(C)[C@@H]1CC=C(C)C(=O)C1,3.89%
3,C=CCN1C[C@H](C(=O)N(CCCN(C)C)C(=O)NCC)C[C@@H]2c3cccc4[nH]cc(c34)C[C@H]21,-12.9% [at 42.5 µM]
4,Cc1cc(C)c(C(=O)O)c(C)c1,4.22%
5,CCc1occc(=O)c1O,-0.709%
6,O=C(CCCCC(=O)Nc1c(I)cc(I)c(C(=O)O)c1I)Nc1c(I)cc(I)c(C(=O)O)c1I,-10.4% [at 42.5 µM]
7,COc1cc(/C=C/C(N)=O)cc(OC)c1OC,3.16% [at 42.5 µM]
8,C=CCSSCCC,4.43%
9,OC1(c2ccc(Cl)cc2)CCNCC1,0.306% [at 42.5 µM]
10,C/C(=C1\CCOC(=O)S1)N(C=O)Cc1cnc(C)nc1N,13.7% [at 42.5 µM]
11,COc1ccc2c(c1)c1c3n2CCN(C)C3=NCC1,-3.93% [at 42.5 µM]
12,CC1(C)CC(OC(=O)CCCCCCCCC(=O)OC2CC(C)(C)NC(C)(C)C2)CC(C)(C)N1,-0.749% [at 19 µM]
13,CC/C(C)=N\O[Si](C)(O/N=C(\C)CC)O/N=C(\C)CC,-1.43%
14,Nc1nnnn1-c1ccccc1,7.53% [at 42.5 µM]
15,CO[C@@]1(NC(=O)Cc2cccs2)C(=O)N2C(C(=O)O)=C(COC(N)=O)CS[C@@H]21,2.55% [at 42.5 µM]
16,C=CCCCCCCCCC(=O)OCCCC,2.59%
17,COC(=O)/C=C\C(=O)O,2.6%
18,CCN1CCCC1CN (stereo not given),2.63% [at 42.5 µM]
19,C=C(C)c1cccc(C(C)(C)N=C=O)c1,-3.92%
20,CCCCCCCCCCCCCCCCCCOCCO,-3.06% [at 19 µM]

row,SMILES,"viability change, negative = cytotoxic"
1,C#CCN[C@@H]1CCc2ccccc21,2.47% [at 42.5 µM]
2,CC(O)COC(C)(C)C (stereo not given),0.186%
3,CCC(C(=O)OCCN1CCOC(c2ccccc2)C1C)c1ccccc1 (stereo not given),-12.8% [at 42.5 µM]
4,CCn1cc(C(=O)O)c(=O)c2cnc(N3CCCC3)nc21,0.102% [at 8.39 µM]
5,CC/C=C\CCOC(=O)c1ccccc1O,0.847%
6,CSc1cnccn1,1.76%
7,CCC(=O)CC,-1.62%
8,O=C1NC(c2ccccc2)(c2ccccc2)C(=O)N1COP(=O)(O)O,-5.07% [at 42.5 µM]
9,CN1CCOC(c2ccccc2)c2ccccc2C1 (stereo not given),1.07% [at 42.5 µM]
10,N[C@@H](CSCCCO)C(=O)O,1.22% [at 19 µM]
11,C=Cc1ccc(C(C)(C)C)cc1,0.505%
12,CC(=O)O[C@@H]1CC2CCC1(C)C2(C)C (stereo not given in full),1.12%
13,CCC(C)OC(C)CC (stereo not given),-5.24%
14,CC(=O)CCc1ccc(OC(C)=O)cc1,7%
15,CC1=C(C(=O)O)N2C(=O)[C@@H](NC(=O)[C@H](N)c3ccccc3)[C@H]2SC1,3.87% [at 42.5 µM]
16,C=CCOC(=O)CCCCCC,2.98%
17,O=C(CCCl)NCCc1ccccc1,-2.06% [at 42.5 µM]
18,CC(=O)O[Si](C)(OC(C)=O)OC(C)=O,-0.675%
19,CCCCCCCCCOC(=O)c1ccccc1C(=O)OCCCCCCCCC,0.975%
20,COc1cc2c(cc1OC)C(=O)C(CC1CCN(Cc3ccccc3)CC1)C2 (stereo not given),-0.7% [at 42.5 µM]
